Data as given in ChEMBL document CHEMBL3433997, “St. Jude Leishmania screening dataset” (2016).

Legend:
Assay type in all cases: functional
[1] = molecular target: Solute carrier family 2, facilitated glucose transporter member 1 (Homo sapiens) (UniProt P11166); test: ST_JUDE_LEISH: Cytotoxicity at 2uM final concentration against transgenic Leishmania Mexicana promastigotes LmGLUT1 that are glucose transport deficient and complemented with the human glucose transporter GLUT1. Activity is measured by DNA content using SYBR green in vitro
Sequence of Solute carrier family 2, facilitated glucose transporter member 1 (Homo sapiens) (P11166 whole entry): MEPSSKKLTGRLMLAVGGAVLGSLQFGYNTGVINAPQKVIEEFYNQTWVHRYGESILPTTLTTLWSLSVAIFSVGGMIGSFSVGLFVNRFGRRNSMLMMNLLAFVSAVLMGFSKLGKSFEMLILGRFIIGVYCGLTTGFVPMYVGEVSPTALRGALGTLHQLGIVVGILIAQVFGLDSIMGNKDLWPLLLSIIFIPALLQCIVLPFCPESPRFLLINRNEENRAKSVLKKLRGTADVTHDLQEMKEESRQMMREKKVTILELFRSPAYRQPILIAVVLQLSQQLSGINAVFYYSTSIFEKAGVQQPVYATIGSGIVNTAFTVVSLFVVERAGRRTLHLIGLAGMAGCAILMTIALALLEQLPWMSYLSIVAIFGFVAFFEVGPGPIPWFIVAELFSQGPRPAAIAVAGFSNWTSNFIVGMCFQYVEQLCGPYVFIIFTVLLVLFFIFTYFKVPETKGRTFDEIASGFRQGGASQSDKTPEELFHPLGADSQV

[2] = molecular target: Hexose transporter 1 (Plasmodium falciparum) (UniProt O97467); test: ST_JUDE_LEISH: Cytotoxicity at 2uM final concentration against transgenic Leishmania Mexicana promastigotes LmPfHT that are glucose transport deficient and complemented with the Plasmodium falciparum hexose transporter. Activity is measured by DNA content using SYBR green in vitro
[3] = molecular target: Glucose transporter (Leishmania mexicana) (UniProt O61059); test: ST_JUDE_LEISH: Cytotoxicity at 2uM final concentration against transgenic Leishmania Mexicana promastigotes LmGT2 that are glucose transport deficient and complemented with the L. Mexicana glucose transporter 2. Activity is measured by DNA content using SYBR green in vitro

Q: How did the inhibition [1] turn out when Cc1cccc2c(CON3C(N)=NC(N)=NC3(C)C)cccc12 was run?
A: 0.73%

Q: What about the inhibition [2] of the same compound?
A: 1.67%

Q: What about the inhibition [3] of the same compound?
A: 1.51%

Q: Which results are given for O=C(C=Cc1ccc(Cl)c(Cl)c1)NCCCCCN1CCC(CCNC(=O)/C=C/c2ccccc2)CC1?
A: inhibition [1]: 0.55%; inhibition [2]: 0.26%; inhibition [3]: 3.1%

Q: For CCCC1(C)CSc2ccccc2C(c2ccccc2)N1 (stereo not drawn), which inhibition [1] is on record?
A: 4.9%

Q: What about the inhibition [2] of the same compound?
A: 6.11%

Q: What about the inhibition [3] of the same compound?
A: 7.67%

Q: How did the inhibition [1] turn out when COc1cc2nc(Nc3ccc(Oc4ccccc4)cc3)nc(Nc3ccc(Oc4ccccc4)cc3)c2cc1OC was run?
A: 6.52%

Q: What about the inhibition [2] of the same compound?
A: 3.92%

Q: What about the inhibition [3] of the same compound?
A: 6.04%

Q: CCNc1cc(C(=O)N[C@@H](Cc2ccccc2)[C@H](O)CNCc2cccc(OC)c2C)cc(N2CCCCS2(=O)=O)c1 was tested. Which inhibition [1] did it give?
A: 1.82%

Q: What about the inhibition [2] of the same compound?
A: 1.66%

Q: What about the inhibition [3] of the same compound?
A: 2.02%

Q: Which results are given for Cc1cc(-c2nc3ccc(N4CCN(C)CC4)cc3[nH]2)nn1Cc1cc(Cl)ccc1OCC(C)C?
A: inhibition [1]: 1%; inhibition [2]: 1.76%; inhibition [3]: 0.44%

Q: What does the source list for Cn1c(N)c(C(=O)CSc2nnc(-c3cccs3)n2Cc2ccccc2)c(=O)n(C)c1=O?
A: inhibition [1]: 10.1%; inhibition [2]: 8.98%; inhibition [3]: 8.86%

Q: For Cc1cc2c(cc1C(F)(F)F)N(C(=O)Nc1cnc(OCCN(C)C)c(C(F)(F)F)c1)CC2, which inhibition [1] is on record?
A: 7.92%

Q: And the inhibition [2]?
A: 6.97%

Q: What about the inhibition [3] of the same compound?
A: 6.3%

Q: Which inhibition [1] does the source give for CCNc1cc(C(=O)N[C@@H](Cc2ccccc2)[C@H](O)CNCCc2cccc3ccccc23)cc(N2CCCC2=O)c1 here?
A: -0.63%

Q: What about the inhibition [2] of the same compound?
A: -0.02%

Q: And the inhibition [3]?
A: -1.96%

Q: Which inhibition [1] does the source give for CCCC(CNCc1ccc(Cl)c(C(F)(F)F)c1)CNc1nc2cnccc2[nH]1 (stereo not drawn) here?
A: 13.5%

Q: What about the inhibition [2] of the same compound?
A: 11.9%

Q: What about the inhibition [3] of the same compound?
A: 8.76%

Q: For CC(C)(C)OC(=O)N[C@@H](Cc1ccccc1)C(=O)Nc1cccc(-c2cccc(NC(=O)[C@H](Cc3ccccc3)NC(=O)OC(C)(C)C)c2)c1, which inhibition [1] is on record?
A: 0.62%

Q: What about the inhibition [2] of the same compound?
A: 0.21%

Q: And the inhibition [3]?
A: 0.33%

Q: How did the inhibition [1] turn out when COc1cc2ncnc(Nc3ccc(Br)c(Cl)c3)c2cc1OC was run?
A: 5.07%

Q: And the inhibition [2]?
A: 5.81%

Q: What about the inhibition [3] of the same compound?
A: 3.09%

Q: With CCOC(=O)c1ccc(NC(=O)N[C@@H](Cc2ccccc2)C(=O)NC2CCN(Cc3ccc(O)cc3)C2)cc1 (stereo partly drawn) as the compound, how does the inhibition [1] read?
A: -1.09%

Q: And the inhibition [2]?
A: 1.43%

Q: And the inhibition [3]?
A: -7.4%

Q: COc1cccc2cc(C(=O)N[C@@H](CC(C)C)C(=O)N[C@H](C=NN3CC(=O)NC3=O)CC(C)C)oc12 was tested. Which inhibition [1] did it give?
A: 2.8%

Q: And the inhibition [2]?
A: 3.84%

Q: What about the inhibition [3] of the same compound?
A: 2.23%

Q: How did the inhibition [1] turn out when CC1CCCC(Nc2noc(-c3sccc3Br)n2)C1 (stereo not drawn) was run?
A: -0.93%

Q: And the inhibition [2]?
A: 0.6%

Q: And the inhibition [3]?
A: -2.55%

Q: Which inhibition [1] does the source give for O=C(N[C@H](CC1CCCCC1)C(=O)NC1CCCc2ccccc21)c1ccc(O)c(-c2cccc([N+](=O)[O-])c2)c1 (stereo partly drawn) here?
A: 1.2%

Q: What about the inhibition [2] of the same compound?
A: 0.18%

Q: And the inhibition [3]?
A: 0.88%

Q: Which results are given for c1ccc2c3c([nH]c2c1)C(c1ccc2c(c1)CCO2)N(c1ncnc(N2CCN(CCCN4CCOCC4)CC2)n1)CC3 (stereo not drawn)?
A: inhibition [1]: 8.79%; inhibition [2]: 3.13%; inhibition [3]: 1.89%

Q: For Cc1ccc(Oc2ccccc2NC(=O)CCc2nc3ccccc3c(=O)[nH]2)cc1, which inhibition [1] is on record?
A: 0.1%

Q: What about the inhibition [2] of the same compound?
A: 0.95%

Q: And the inhibition [3]?
A: 2.88%

Q: CN1CCN(CCCN(Cc2ccc(-c3ccc(CNC4CCCC4)cc3)cc2)C(=O)CCC2CCCC2)CC1 was tested. Which inhibition [1] did it give?
A: 76.5%

Q: And the inhibition [2]?
A: 79.8%

Q: And the inhibition [3]?
A: 5.69%

Q: Which inhibition [1] does the source give for FC(F)(F)Oc1cccc(CNc2noc(-c3sccc3Br)n2)c1 here?
A: 2.52%

Q: And the inhibition [2]?
A: 2.93%

Q: And the inhibition [3]?
A: 0.8%

Q: How did the inhibition [1] turn out when O=C(NC(=O)c1ccccc1O)c1ccccc1O was run?
A: -0.08%

Q: What about the inhibition [2] of the same compound?
A: 0.7%

Q: And the inhibition [3]?
A: 0.89%

Q: What does the source list for CCNc1cc(C(=O)N[C@@H](Cc2ccccc2)[C@H](O)CN[C@@H]2CCc3ccccc32)cc(N2CCCCS2(=O)=O)c1?
A: inhibition [1]: 1.06%; inhibition [2]: 1.96%; inhibition [3]: 1.17%

Q: For C#CCOc1ccccc1CN1CCC(N2CCc3cc(NC(=O)c4cc(C)on4)ccc32)C1 (stereo not drawn), which inhibition [1] is on record?
A: 2.61%

Q: And the inhibition [2]?
A: 1.64%

Q: What about the inhibition [3] of the same compound?
A: 4.74%

Q: For N=C(NCC1CC1c1ccccc1)c1cccc(C(=N)NCC2CC2c2ccccc2)n1 (stereo not drawn), which inhibition [1] is on record?
A: 5.1%

Q: And the inhibition [2]?
A: 5.88%

Q: What about the inhibition [3] of the same compound?
A: 6.3%

Q: For COc1ccc(C(=O)C2CCN(CCCCNC(=O)c3ccc(NC(=O)c4ccc(Cl)cc4)cc3)CC2)c(OC)c1, which inhibition [1] is on record?
A: 2.37%

Q: And the inhibition [2]?
A: 2.82%

Q: What about the inhibition [3] of the same compound?
A: 1.53%

Q: Which results are given for Cc1cc2cc(/C=C/C(=O)NC3CCC(CCN4CCc5ccc(C#N)cc5CC4)CC3)ccc2[nH]1 (stereo not drawn)?
A: inhibition [1]: 9.08%; inhibition [2]: 7.95%; inhibition [3]: 8.66%

Q: Cc1nn(-c2ccccc2)c2nc(-c3ccccc3)cc(C(=O)N3CCOCC3)c12 was tested. Which inhibition [1] did it give?
A: 1.26%

Q: What about the inhibition [2] of the same compound?
A: 0.16%

Q: What about the inhibition [3] of the same compound?
A: -2.24%

Q: With Fc1ccc2[nH]c(-c3cccc(-c4ccc(CN5CCC(CCN6CCCCC6)CC5)cc4)c3)nc2c1 as the compound, how does the inhibition [1] read?
A: -0.64%

Q: What about the inhibition [2] of the same compound?
A: 4.58%

Q: And the inhibition [3]?
A: 10.4%

Q: With COc1ccc2nc3cc(Cl)ccc3c(Nc3ccc(O)c(CN4CC5CCC(CC5)C4)c3)c2c1 as the compound, how does the inhibition [1] read?
A: 4.99%

Q: And the inhibition [2]?
A: 4.24%

Q: And the inhibition [3]?
A: 3.82%

Q: COc1ccc2nccc([C@@H](O)CN3CCC(NCc4cc5ccccc5nc4O)CC3)c2c1 was tested. Which inhibition [1] did it give?
A: 1.8%

Q: What about the inhibition [2] of the same compound?
A: 1.94%

Q: And the inhibition [3]?
A: 2%

Q: CCOC(=O)CCCOc1cc(Cc2cnc(N)nc2N)cc(OC)c1OC was tested. Which inhibition [1] did it give?
A: 6.94%

Q: And the inhibition [2]?
A: 5.94%

Q: What about the inhibition [3] of the same compound?
A: 7.18%
